Each sequence was assayed against SLC13A5 (assay: pooled miR-30 sensor sort-seq; sequence = guide strand). Details: shRNA.
Further: reference of the scale not given here.

Row | Sequence | sensor-assay potency score (higher = more potent)
1 | TACACAACCTCTTCCGCTCTTG | -0.374
2 | TTGTCTCTCATGTCTGTCTCTT | -0.189
3 | TTTTTCTTGCTCTCTAGCCCGC | -0.694
4 | TATGACTCCTGTTTTCACCATG | -1.13

What follows are sequences tested against SLC16A5 in the same assay as above. Details: shRNA.

Row | Sequence | sensor-assay potency score (higher = more potent)
5 | TTCAGTGAAGAAGATGCCGATA | -0.558
6 | TTGCAGTTCAGTGAAGAAGATG | -1.64
7 | ATGTACACGCAGTAGCCTGTGT | -0.541
8 | TTGCTTGGCCTGCAGTACCGCC | -1.47
9 | TAACAAAGTAACCTCCTACTTT | 0.00812
10 | TTGAGCAGGAGTGCCAGGCTGA | -0.145
11 | TTGCTGGCCTGGAACTCCCATT | -1.48
12 | TAGAAAACATAGCTAAAGTTGT | -0.585
13 | TTCTGCAGGGCGTAGAAGCTGC | -0.98
14 | TTGCTTCCCAGGACCGTCTTTG | -0.623
15 | TTGGCCTGCAGTACCGCCTTTG | -1.15
16 | TAGCTAAAGTTGTTGGTGGCGT | -0.44

These sequences were tested against SLC17A2 in the same assay as above. Details: shRNA.

Row | Sequence | sensor-assay potency score (higher = more potent)
17 | TATGTTAGGATGATGGTGCATA | -0.486
18 | ATTAGATAGACCTTGCTGCTGA | 0.973
19 | TTTTTTGCTCCAAATATCCCTG | -0.408
20 | TTTCGCACAGTGATCAATCTGA | 0.624
21 | ATGAACAGAAATCTGGACCTTT | 0.387
22 | TCTGATGTTAACATGGAGCAGA | -0.539
23 | AAATTGTACAGCTTGCAGCAGC | -0.887
24 | TAAACTGACCTGTCCATGCCAT | -0.0582
25 | TTATGGGGACAGCTCGTCCAGG | -1.25
26 | TCATAAATCACTGTGAACCATA | -0.911

These sequences were tested against SLC17A8 in the same assay as above. Details: shRNA.

Row | Sequence | sensor-assay potency score (higher = more potent)
27 | ATGAGGAACACATTCTGCCATT | -1.42
28 | TATATTATTGTGATTTCCCTGA | 0.059
29 | TACAACGATTGTCATAACCATG | -1.63
30 | TTACTTAGACTAACCACGTTGG | -0.0532
31 | TAAATCTATAATTTTTTCCGTA | -0.398
32 | TATGAGGAACACATTCTGCCAT | 0.122
33 | TTTACTTAGACTAACCACGTTG | -0.016
34 | TACGGTGCTATTGTTGACCATT | -0.977
35 | TAAGACATCTTCTTTTTGGGAC | 0.433
36 | TTTCATTGTAGTATTTCTCTGT | 0.732
37 | TTTTCCATCAACATATACGGTG | -0.405
38 | TTTCCATCAACATATACGGTGC | -0.418

Source: the OligoGym collection
